Inconclusive results are not listed. The source made the active and inactive calls. Calls follow the shape of the dose curve; as a rule, active = well fitted curve in the direction sought with a large enough effect; inconclusive = small, poorly fitted or top-dose-only effect, or another doubt; inactive = no such curve, though single readings can be large; an effect the other way counts as inactive or inconclusive.
Key:
[1] = Cell Viability - LYMP1-003 - Assay at 24 hr (AID 963); settings: LYMP1-003 lymphoblastoid cell viability; series mostly up to 92.2 µM
In short: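 Human lymphoblastoid LYMP1-003 cells, 2500/well, treated 24 h at 37 C in complete medium. Viability read as intracellular ATP by CellTiter-Glo luminescence after 30 min at room temperature; AC50 from Hill-equation fits of qHTS concentration-response.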

[2] = Cell Viability - LYMP1-003 - Assay at 40 hr (AID 964); settings: LYMP1-003 lymphoblastoid viability; series mostly up to 92.2 µM; also: nearly all actives have a fitted effect of over 60% in size
In short: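 LYMP1-003 human lymphoblastoid cells, 2500/well, preincubated 5 h at 37 C, then treated with compound for 40 h at 37 C. Intracellular ATP read by CellTiter-Glo luminescence after 30 min at room temperature; AC50 from Hill-equation fits.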

[3] = Cell Viability - LYMP2-003 (AID 965); settings: LYMP2-003 lymphoblastoid cell viability; series mostly up to 92.2 µM;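 also: cells exposed to compounds for 24 h before reading; nearly all actives have a fitted effect of over 50% in size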
In short: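 CellTiter-Glo luminescence (cellular ATP) after 24 h compound exposure at 37 C in complete medium; 2500 cells/well, 5 h settling beforehand. Concentration-response fitted to standard Hill equation for AC50. Tetraoctylammonium bromide served as positive control.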

[4] = Cell Viability - LYMP2-004 (AID 966); settings: LYMP2-004 lymphoblastoid cell viability, qHTS; series mostly up to 92.2 µM; also: nearly all actives have a fitted effect of over 65% in size
In short: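 Lymphoblastoid LYMP2-004 cells, 2500 per well, were preincubated for 5 hr and then treated with compound for 24 h at 37 C in complete medium. Viability was read as cellular ATP by CellTiter-Glo luminescence, and AC50 values were taken from Hill fits to concentration-response data.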

[5] = Cell Viability - LYMP2-005 (AID 967); settings: LYMP2-005 lymphoblastoid cell viability; series mostly up to 92.2 µM
In short: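 Steps: seed 2500 LYMP2-005 cells/well, incubate 5 h at 37 C, add compound, incubate 24 h at 37 C, add CellTiter-Glo, wait 30 min at RT, read luminescence. Concentration-response data fitted to Hill equation for AC50.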

[6] = Cell Viability - LYMP2-011 (AID 969); settings: LYMP2-011 lymphoblastoid cells viability; series mostly up to 92.2 µM; also: nearly all actives have a fitted effect of over 60% in size
In short: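 2500 cells/well in complete medium, compound-treated 24 h at 37 C. Viability read as intracellular ATP by CellTiter-Glo luminescence after 30 min at room temperature. AC50 from Hill fits of qHTS concentration-response data.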

[7] = Cell Viability - LYMP2-013 (AID 970); settings: LYMP2-013 lymphoblastoid cells viability; series mostly up to 92.2 µM; also: nearly all actives have a fitted effect of over 55% in size
In short: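 Human lymphoblastoid LYMP2-013 cells, 2500/well, treated 24 h at 37 C in complete medium; viability as intracellular ATP by CellTiter-Glo luminescence after 30 min. AC50 from Hill fits of qHTS concentration-response.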

[8] = Cell Viability - LYMP2-015 (AID 971); settings: LYMP2-015 lymphoblastoid cell viability; series mostly up to 92.2 µM; also: nearly all actives have a fitted effect of over 55% in size
In short: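 LYMP2-015 human lymphoblastoid cells (2500/well) in complete medium, compound-treated 24 h at 37 C; viability read as cellular ATP by CellTiter-Glo luminescence after 30 min at room temperature. AC50 from Hill-equation fits of qHTS concentration-response data.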

[9] = Cell Viability - LYMP2-017 (AID 972); settings: LYMP2-017 lymphoblastoid cell viability; series mostly up to 92.2 µM; also: nearly all actives have a fitted effect of over 55% in size
In short: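 LYMP2-017 human lymphoblastoid cells (2500/well) settled 5 hr at 37 C, then exposed to compound 24 hr at 37 C in complete medium. Viability taken as intracellular ATP by CellTiter-Glo luminescence after 30 min at RT; AC50 from Hill fits.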

[10] = Cell Viability - LYMP2-019 (AID 973); settings: LYMP2-019 lymphoblastoid cell line viability; series mostly up to 92.2 µM; also: nearly all actives have a fitted effect of over 55% in size
In short: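 Human lymphoblastoid LYMP2-019 cells (2500/well) preincubated 5 h at 37 C, then treated 24 h at 37 C in complete medium. Viability by CellTiter-Glo ATP luminescence after 30 min at room temperature; AC50 from Hill fits.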

[11] = Cell Viability - LYMP2-021 (AID 974); settings: LYMP2-021 lymphoblastoid cells viability; series mostly up to 92.2 µM
In short: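 Human lymphoblastoid LYMP2-021 cells, 2500/well in complete medium, treated 24 hours at 37 C. Intracellular ATP by CellTiter-Glo luminescence (30 min, RT); AC50 from Hill fits of concentration-response.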

[12] = Cell Viability - LYMP2-023 (AID 975); settings: LYMP2-023 lymphoblastoid cell viability; series mostly up to 92.2 µM
In short: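 LYMP2-023 human lymphoblastoid cells, 2500/well, preincubated 5 hr at 37 C, then compound-treated 24 hr at 37 C in complete medium. CellTiter-Glo luminescence (ATP) after 30 min at room temperature; AC50 from Hill-equation fits; tetraoctylammonium bromide positive control.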

[13] = Cell Viability - LYMP2-025 (AID 976); settings: LYMP2-025 lymphoblastoid cell viability; series mostly up to 92.2 µM
In short: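 Human lymphoblastoid LYMP2-025 cells, 2500/well, exposed 24 h at 37 C in complete medium in 1536-well qHTS. Viability as cellular ATP by CellTiter-Glo luminescence; AC50 from Hill fits of concentration-response data.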

[14] = Cell Viability - LYMP2-002 (AID 977); settings: LYMP2-002 lymphoblastoid cell viability, qHTS; series mostly up to 92.2 µM
In short: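 Luminescent ATP readout (CellTiter-Glo, 30 min room temperature) after 24 h compound exposure at 37 C of a human lymphoblastoid line, 2500 cells/well. AC50 values derived by standard Hill fitting of qHTS concentration-response data.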

[15] = Cell Viability - LYMP2-008 (AID 980); settings: LYMP2-008 lymphoblastoid cell viability, qHTS; series mostly up to 92.2 µM; also: nearly all actives have a fitted effect of over 60% in size
In short: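 LYMP2-008 lymphoblastoid cells (2500/well) plated 5 h, then treated 24 h at 37 C in complete medium. Viability read as intracellular ATP by CellTiter-Glo luminescence after 30 min at room temperature; AC50 from Hill fits.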

[16] = Cell Viability - LYMP2-010 (AID 981); settings: LYMP2-010 lymphoblastoid cell viability, qHTS; series mostly up to 92.2 µM; also: nearly all actives have a fitted effect of over 55% in size
In short: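 Human lymphoblastoid LYMP2-010 cells (2500/well) treated 24 h at 37 C in complete medium; viability read as intracellular ATP by CellTiter-Glo luminescence. AC50 from Hill fits of concentration-response data; tetraoctylammonium bromide positive control.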

[17] = Cell Viability - LYMP2-012 (AID 982); settings: LYMP2-012 lymphoblastoid cell viability qHTS; series mostly up to 92.2 µM
[18] = Cell Viability - LYMP2-014 (AID 983); settings: LYMP2-014 lymphoblastoid cells, viability qHTS; series mostly up to 92.2 µM; also: nearly all actives have a fitted effect of over 50% in size
In short: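 LYMP2-014 human lymphoblastoid cells, 2500/well, treated 24 h at 37 C in complete medium; viability by CellTiter-Glo ATP luminescence after 30 min at room temperature. AC50 from Hill fits of qHTS concentration-response; tetraoctylammonium bromide positive control.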

[19] = Cell Viability - LYMP2-016 (AID 984); settings: LYMP2-016 lymphoblastoid cell viability, qHTS; series mostly up to 92.2 µM; also: nearly all actives have a fitted effect of over 55% in size
In short: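 qHTS, 1536-well: 2500 LYMP2-016 cells/well, 5 hr 37 C, compound added, 24 hr 37 C, CellTiter-Glo 30 min RT, luminescence. Tetraoctylammonium bromide positive control. AC50 via Hill fit.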

[20] = Cell Viability - LYMP2-018 (AID 985); settings: LYMP2-018 lymphoblastoid cells, viability (qHTS); series mostly up to 92.2 µM;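 also: compound exposure lasted 24 hr at 37 °C; nearly all actives have a fitted effect of over 50% in size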
In short: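 Human lymphoblastoid LYMP2-018 cells, 2500/well, settled 5 hr at 37 C then exposed to compound 24 hr at 37 C; intracellular ATP measured by CellTiter-Glo luminescence. AC50 from Hill-equation concentration-response fits.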

Measured: Potency

Oc1c(Cl)c(Cl)c(Cl)c(Cl)c1Cl
inactive: all assays above

— PubChem BioAssay (NCATS)
